# The source made the active and inactive calls. No stated cut-off is given here; in the data, active means inhibition above about 31%; inactive means the rest.
# Biological target: N-formyl peptide receptor 2 (Homo sapiens) (UniProt P25090)
# Assay: FPRL1 fluorescent ligand binding inhibitors, cell-based, flow cytometry, single concentration (AID 765)
# Details: FPRL1-expressing cells, active compounds read high; at 5.1 µM unless noted
# N-formyl peptide receptor 2 (Homo sapiens), sequence (P25090 whole entry, looked up): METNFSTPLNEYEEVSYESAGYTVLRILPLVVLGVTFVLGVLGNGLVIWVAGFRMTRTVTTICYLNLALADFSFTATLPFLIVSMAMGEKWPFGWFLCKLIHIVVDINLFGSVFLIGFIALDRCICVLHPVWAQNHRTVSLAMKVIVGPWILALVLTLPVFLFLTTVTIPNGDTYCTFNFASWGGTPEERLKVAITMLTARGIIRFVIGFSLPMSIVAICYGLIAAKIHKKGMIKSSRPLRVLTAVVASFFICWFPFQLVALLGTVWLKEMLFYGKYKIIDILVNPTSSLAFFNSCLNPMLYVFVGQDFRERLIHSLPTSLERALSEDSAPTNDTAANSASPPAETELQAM
row,SMILES,inhibition
1,COc1ccc(-c2cn3cccnc3n2)cc1NC(=O)c1ccco1,-8.1% [at 6.7 µM] (inactive)
2,COc1ccc(-c2cn3cccnc3n2)cc1NC(=O)Cc1ccccc1,31.2% [at 6.2 µM] (active)
3,Cc1ccc2nc(N3CCN(C(=O)CCC(=O)O)CC3)nc(-c3ccccc3)c2c1,6.9% [at 5.5 µM] (inactive)
4,CCOC(=O)N1CCN(c2nc(-c3cccc(OC)c3)cc(C(F)(F)F)n2)CC1,-16.3% [at 5.4 µM] (inactive)
5,CC1(C)CC(=O)c2cnc(N3CCN(Cc4ccc5c(c4)OCO5)CC3)nc2C1,-3.3% [at 5.6 µM] (inactive)
6,FC(F)(F)c1nc(N2CCN(Cc3ccccc3)CC2)nc2c1CCCCC2,11.8% [at 5.7 µM] (inactive)
7,COc1ccc(-c2cn3cccnc3n2)cc1NC(=O)c1ccc(C(F)(F)F)cc1,-3.6% [at 5.4 µM] (inactive)
8,COc1ccccc1-c1cc(C(F)(F)F)nc(N2CCN(c3ccc(F)cc3)CC2)n1,-8.8% (inactive)
9,O=C(O)CCC(=O)N1CCN(c2nc(-c3ccccc3)c3ccccc3n2)CC1,-3.2% [at 5.7 µM] (inactive)
10,Fc1ccc(-c2cc(C(F)(F)F)nc(N3CCN(c4ccccc4)CC3)n2)cc1,1.9% [at 5.5 µM] (inactive)
11,COc1ccc(-c2cn3cccnc3n2)cc1NC(=O)C(C)C,25.1% [at 7.2 µM] (inactive)
12,COc1ccc(-c2cn3cccnc3n2)cc1NC(=O)c1cccc(Cl)c1,25.4% [at 5.9 µM] (inactive)
13,CCOC(=O)N1CCN(c2nc(-c3ccc(OC)c(OC)c3)cc(C(F)(F)F)n2)CC1,36.1% (active)
